# Measured values: the supplement of paper PMC9135407
# Values joined by “and” are separate entries in the source; they are usually repeats but may differ in a detail not shown here. Equal entries are not always repeated. Structures can show the parent of a compound that is named as a salt. The whole screen tested about 5,800 compounds, of which about 620 (11%) showed activity. Many of the other results were omitted from the sample, so actives are more common in it than they were. A number with no mark means an inactive call.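 The calls were made as follows: active = score above a cut-off or among the top three wells of a plate; in these data no inactive exceeds 0.85.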
# System: primary human hepatic stellate cells (donor 1)
# Assay: scaled lipid accumulation score (0 = DMSO-like, 1 = nortriptyline-like); higher = stronger HSC inactivation (lipid re-accumulation), active = hit call of the paper
# Settings: 48 h
# [1] = library stock concentration: 10 mM
# [2] = library stock concentration: 1 mM
# [3] = library stock concentration: 3.33 mM
# [4] = library stock concentration: 80 uM
# [5] = library stock concentration: 400 uM
# [6] = library stock concentration: 2 mM
smiles,measurement,setting,value
CCN(c1ccccc1)c1cc(=NC)n(C)c(C)n1,scaled lipid accumulation score,[1],≤ 0
CN(C)CCCCCCOc1ccc(-n2ccnc2)cc1,scaled lipid accumulation score,[2],0.054 and 0.003
NC(N)=N[C@@H](CCC(=O)O)C(=O)O [alpha-Guanidinoglutaric acid],scaled lipid accumulation score,[1],≤ -0.007
NC(N)=N[C@@H](CCC(=O)O)C(=O)O [.alpha.-Guanidinoglutaric Acid],scaled lipid accumulation score,[2],≤ 0
O=C(Nc1cccc(C(F)(F)F)c1)Nc1cc(S(=O)(=O)NC2CC2)ccc1-c1ccsc1,scaled lipid accumulation score,[3],0.022
same,scaled lipid accumulation score,[1],0.632
OC(CC1c2ccccc2-c2cncn21)C1CCCCC1 (stereo unspecified),scaled lipid accumulation score,[3],≤ -0.009
same,scaled lipid accumulation score,[1],0.209
Cc1ccc(Nc2c(F)cccc2Cl)c(CC(=O)O)c1 [Lumiracoxib],scaled lipid accumulation score,[3],≤ 0
same,scaled lipid accumulation score,[1],0.025
Cc1ccc(Nc2c(F)cccc2Cl)c(CC(=O)O)c1,scaled lipid accumulation score,[1],≤ 0
CCCCC[C@H](O)/C=C/[C@@H]1c2cc(CCCCC(=O)O)n(-c3ccccc3)c2C[C@H]1O [Piriprost (potassium salt)],scaled lipid accumulation score,[2],≤ 0
O=c1c2ccccc2nc2n1CCc1c-2[nH]c2ccccc12 [Rutaecarpine] [listing 1 of 2 here],scaled lipid accumulation score,[1],0.975 (active)
O=c1c2ccccc2nc2n1CCc1c-2[nH]c2ccccc12 [Rutaecarpine] [listing 2 of 2 here],scaled lipid accumulation score,[3],≤ 0
same,scaled lipid accumulation score,[1],0.58
CN1CCc2ccccc2Cc2[nH]c3ccccc3c2CC1,scaled lipid accumulation score,[1],0.244
CCC(CC)(NC(=O)C(C)C)C(=O)N[C@@H](CCCN=C(N)N)C(=O)NC1(C(=O)NC(c2ccc(F)cc2)c2ccc(F)cc2)CCCC1,scaled lipid accumulation score,[3],≤ -0.009
same,scaled lipid accumulation score,[1],≤ 0
Cc1cnc(-c2cc(N3CCN(C(=O)CCS(C)(=O)=O)CC3)ncc2Cl)c(C)c1,scaled lipid accumulation score,[3],≤ 0
same,scaled lipid accumulation score,[1],≤ 0
CCC(C)[C@H](NC(=O)[C@H](CCCCN)NC(=O)[C@H](CCCCN)NC(=O)[C@H](C)NC(=O)[C@H](CC(C)C)NC(=O)[C@H](C)NC(=O)[C@H](C)NC(=O)[C@H](CC(C)C)NC(=O)[C@H](C)NC(=O)[C@H](CCCCN)NC(=O)[C@H](CC(C)C)NC(=O)[C@H](CC(N)=O)NC(=O)[C@@H](N)[C@@H](C)CC)C(=O)N[C@@H](CC(C)C)C(N)=O (stereo partly specified) [Mastoparan],scaled lipid accumulation score,library stock concentration: 3 mM,≤ -0.012
c1cncc(CN2CCC(n3ncc4c(N5CCOCC5)nc(-c5ccc6[nH]ccc6c5)nc43)CC2)c1,scaled lipid accumulation score,[3],1.19 (active)
same,scaled lipid accumulation score,[1],1.19 (active)
COC(=O)Nc1ccc(-c2nc(N3CCOCC3)c3cnn(C4CCN(C(=O)OC)CC4)c3n2)cc1,scaled lipid accumulation score,[3],≤ 0
same,scaled lipid accumulation score,[1],≤ 0
CNC(=O)Nc1ccc(-c2nc(N3CC4CCC(C3)O4)c3cnn(C4CCC5(CC4)OCCO5)c3n2)cc1,scaled lipid accumulation score,[4],≤ 0
same,scaled lipid accumulation score,[5],0.006
same,scaled lipid accumulation score,[6],≤ 0
same,scaled lipid accumulation score,[3],≤ 0
same,scaled lipid accumulation score,[1],0.733 and 0.772
CN(C)[C@@H]1C(O)=C(C(=O)NCNCCCC[C@H](N)C(=O)O)C(=O)[C@@]2(O)C(O)=C3C(=O)c4c(O)cccc4[C@@](C)(O)[C@H]3C[C@@H]12 [Lymecycline],scaled lipid accumulation score,,0.003
CC(C)(C)OC(=O)Nc1cccc2[nH]ccc12 [(1H-Indol-4-yl)-Carbamic Acid tert-butyl ester],scaled lipid accumulation score,[2],≤ 0
C[C@@H](N)c1ccc(C(=O)Nc2ccnc3[nH]ccc23)cc1,scaled lipid accumulation score,[4],≤ -0.009
same,scaled lipid accumulation score,[5],≤ -0.009
same,scaled lipid accumulation score,[6],0.069
C[C@@H](N)c1ccc(C(=O)Nc2ccnc3[nH]ccc23)cc1.Cl.Cl,scaled lipid accumulation score,[1],1.13 (active)
CCCCCCCCCCCCCC=CC(O)C(COP(=O)(O)O)NC(=O)CCCCCCC (stereo unspecified) [C-8 Ceramide-1-phosphate],scaled lipid accumulation score,[2],≤ 0
Nc1nc(F)nc2c1ncn2[C@@H]1O[C@H](COP(=O)(O)O)[C@@H](O)[C@@H]1O [Fludarabine Phosphate],scaled lipid accumulation score,[3],0.514
same,scaled lipid accumulation score,[1],0.748
CN1CCN(C(c2ccccc2)c2ccc(Cl)cc2)CC1 (stereo unspecified) [Chlorcyclizine hydrochloride],scaled lipid accumulation score,,0.377
same,scaled lipid accumulation score,library stock concentration: 5.9 mM,0.391
CN1CCN(C(c2ccccc2)c2ccccc2)CC1 [Cyclizine],scaled lipid accumulation score,library stock concentration: 7.5 mM,0.186
same,scaled lipid accumulation score,[1],0.521
CN1CCN(C(c2ccccc2)c2ccccc2)CC1 [Cyclizine hydrochloride],scaled lipid accumulation score,,0.648
CN1CCN(C(c2ccccc2)c2ccccc2)CC1 [Cyclizine 2HCl],scaled lipid accumulation score,[3],≤ 0
same,scaled lipid accumulation score,[1],0.742
CN1CCCN(C(c2ccccc2)c2ccc(Cl)cc2)CC1.Cl.Cl (stereo unspecified) [Homochlorcyclizine dihydrochloride],scaled lipid accumulation score,,0.879 (active)
[Cl-].[Li+] [Lithium Chloride],scaled lipid accumulation score,[1],≤ -0.07
COC(=O)C1=C(C)NC(C)=C(C(=O)OC)C1c1cccc(NC(=O)NCCCN2CCC(c3cccc(OC)c3)CC2)c1,scaled lipid accumulation score,[1],0.68
COc1cc(N2CCN(C)CC2)ccc1Nc1nc(N)c(C(=O)c2c(Cl)cccc2Cl)s1,scaled lipid accumulation score,[4],0.02
same,scaled lipid accumulation score,[5],≤ -0.009
same,scaled lipid accumulation score,[6],0.155
same,scaled lipid accumulation score,[1],0.8
CC1CCN(c2cc(N3CCN(C)CC3)ccc2NC(=O)c2cc(C#N)c[nH]2)CC1 [listing 1 of 2 here],scaled lipid accumulation score,[1],1.32 (active)
CC1CCN(c2cc(N3CCN(C)CC3)ccc2NC(=O)c2cc(C#N)c[nH]2)CC1 [listing 2 of 2 here],scaled lipid accumulation score,[4],0.044
same,scaled lipid accumulation score,[5],≤ -0.016
same,scaled lipid accumulation score,[6],≤ -0.016
"CCCC/C=C/C=C/C=C/CCCCCCCC(=O)OC [9(Z),11(E),13(E)-Octadecatrienoic Acid methyl ester]",scaled lipid accumulation score,[2],≤ 0
CC(=O)c1cc2c(cc1O)OC(C)(C)C=C2 [Eupatoriochromene],scaled lipid accumulation score,[1],0.066
Nc1ncnc2c1c(-c1cccc(OCc3ccccc3)c1)cn2[C@H]1C[C@@H](CN2CCC2)C1,scaled lipid accumulation score,[3],0.894 (active)
same,scaled lipid accumulation score,[1],1.01 (active)
Nc1ncnc2c1c(-c1cccc(OCc3ccccc3)c1)cn2C1CC(CN2CCCC2)C1 (stereo unspecified),scaled lipid accumulation score,[1],0.36
C=CC(=O)N1CCC[C@@H](n2nc(-c3ccc(Oc4ccccc4)cc3)c3c(N)ncnc32)C1,scaled lipid accumulation score,[4],≤ -0.009
same,scaled lipid accumulation score,[5],0.313
same,scaled lipid accumulation score,[6],0.033
same,scaled lipid accumulation score,[3],≤ 0
same,scaled lipid accumulation score,[1],≤ 0 and 0.22
Nc1ncnc2c1c(-c1cccc(OCc3ccccc3)c1)cn2[C@H]1C[C@H](CN2CCCC2)C1,scaled lipid accumulation score,[3],1.09 (active)
Nc1ncnc2c1c(-c1ccc(Oc3ccccc3)cc1)cn2C1CCCC1,scaled lipid accumulation score,[1],≤ -0.07
Nc1ncnc2c1c(-c1cccc(OCc3ccccc3)c1)cn2C1CC(CN2CCC2)C1 (stereo unspecified),scaled lipid accumulation score,[4],0.167
same,scaled lipid accumulation score,[5],0.351
same,scaled lipid accumulation score,[6],0.67
same,scaled lipid accumulation score,[1],0.657
COc1cc(O)c2c(c1)/C=C/C[C@H](O)[C@H](O)C(=O)/C=C\C[C@H](C)OC2=O [5z-7-oxozeaenol],scaled lipid accumulation score,[4],≤ -0.016
same,scaled lipid accumulation score,[5],≤ -0.016
same,scaled lipid accumulation score,[6],≤ -0.016
same,scaled lipid accumulation score,[1],0.613
CN1C(CCl)Nc2cc(Cl)c(S(N)(=O)=O)cc2S1(=O)=O (stereo unspecified),scaled lipid accumulation score,[1],0.013
CN1C(CCl)Nc2cc(Cl)c(S(N)(=O)=O)cc2S1(=O)=O (stereo unspecified) [Methyclothiazide],scaled lipid accumulation score,[3],≤ 0
same,scaled lipid accumulation score,[1],≤ -0.001
"COC(=O)CCC[C@H](O)[C@H](O)CO [5(S),6(R)-7-trihydroxymethyl Heptanoate]",scaled lipid accumulation score,[2],≤ 0
NC[C@@H]1CC[C@@H](N)[C@@H](O[C@H]2[C@H](O)[C@@H](O[C@H]3O[C@H](CO)[C@@H](O)[C@H](N)[C@H]3O)[C@H](N)C[C@@H]2N)O1 [Dibekacin],scaled lipid accumulation score,[1],0.108
CC(CCc1ccccc1)NCC(O)c1ccc(O)c(C(N)=O)c1 (stereo unspecified) [Labetalol HCl],scaled lipid accumulation score,[3],≤ 0
same,scaled lipid accumulation score,[1],0.464
CC(C)(C)NC[C@H](O)c1ccc(O)c(CO)c1,scaled lipid accumulation score,[1],≤ 0
O=C(O)c1ccc2ccccc2c1O.OCc1cc(C(O)CNCCCCCCOCCCCc2ccccc2)ccc1O (stereo unspecified) [Salmeterol xinafoate],scaled lipid accumulation score,[1],0.978 (active)
CC(C)(C)NCC(O)c1ccc(O)c(CO)c1 (stereo unspecified) [Albuterol hemisulfate],scaled lipid accumulation score,[1],≤ 0
CC(C)(C)NCC(O)c1ccc(O)c(CO)c1 (stereo unspecified),scaled lipid accumulation score,[1],0.076
OCc1cc(C(O)CNCCCCCCOCCCCc2ccccc2)ccc1O (stereo unspecified) [Salmeterol] [listing 1 of 2 here],scaled lipid accumulation score,[1],1.08 (active)
CC(CCc1ccccc1)NCC(O)c1ccc(O)c(C(N)=O)c1 (stereo unspecified),scaled lipid accumulation score,[1],0.089
CC(CCc1ccccc1)NCC(O)c1ccc(O)c(C(N)=O)c1 (stereo unspecified) [Labetalol hydrochloride],scaled lipid accumulation score,,0.321
same,scaled lipid accumulation score,[1],0.546 and 0.164
OCc1cc(C(O)CNCCCCCCOCCCCc2ccccc2)ccc1O (stereo unspecified) [Salmeterol] [listing 2 of 2 here],scaled lipid accumulation score,,0.275
same,scaled lipid accumulation score,library stock concentration: 4.8 mM,0.553
same,scaled lipid accumulation score,[1],0.62
CC(C)(C)NCC(O)c1ccc(O)c(CO)c1 (stereo unspecified) [Salbutamol],scaled lipid accumulation score,,≤ 0
O=C(CCCC[C@@H]1SC[C@@H]2NC(=O)N[C@@H]21)NCCCC[C@H](NC(=O)CCN1C(=O)C=CC1=O)C(=O)O [3-(N-Maleimidopropionyl)-biocytin],scaled lipid accumulation score,[2],≤ 0
Cc1c(C(=O)Nc2ccc(N3CCC(N4CCOCC4)CC3)c(C#N)c2)cnn1-c1ccc(Cl)cc1,scaled lipid accumulation score,[3],0.756
same,scaled lipid accumulation score,[1],0.699
C[N+]1(C)[C@@H]2C[C@@H](OC(=O)C(O)(c3cccs3)c3cccs3)C[C@H]1[C@@H]1O[C@@H]12 [Tiotropium Bromide hydrate],scaled lipid accumulation score,[3],≤ 0
same,scaled lipid accumulation score,[1],≤ 0
